D2 PAM-1: human D2 receptor positive allosteric modulation. P14416. DiscoveRx D2 beta-arrestin cells, luminescence, 90 min; 100% = 57 uM dopamine signal. potentiation, % (concentration not given with the values). 360,000 compounds, 0.23% hits. AID 624464; in the data active = potentiation above about 50%; inconclusive = mostly about 30% to 49%
Target sequence (P14416 whole entry, looked up): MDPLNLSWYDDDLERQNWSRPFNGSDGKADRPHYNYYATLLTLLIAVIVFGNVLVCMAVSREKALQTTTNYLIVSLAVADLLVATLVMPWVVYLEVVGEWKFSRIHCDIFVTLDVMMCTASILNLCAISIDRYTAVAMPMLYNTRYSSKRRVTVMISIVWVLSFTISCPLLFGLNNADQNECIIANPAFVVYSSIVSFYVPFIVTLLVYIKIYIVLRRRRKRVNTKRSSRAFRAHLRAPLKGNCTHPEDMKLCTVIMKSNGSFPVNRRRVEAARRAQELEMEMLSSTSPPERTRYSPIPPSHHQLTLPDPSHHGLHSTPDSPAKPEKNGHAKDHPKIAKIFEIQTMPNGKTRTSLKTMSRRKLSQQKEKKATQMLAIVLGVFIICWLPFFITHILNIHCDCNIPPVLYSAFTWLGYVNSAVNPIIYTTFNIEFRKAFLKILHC
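D2 cells co-treated with compound plus 50 nM dopamine (EC20) for 90 min at 37 deg C to detect potentiation. Beta-arrestin recruitment was read as enzyme-fragment luminescence after 1 h at ambient temperature. Full response was set by 57 uM dopamine.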
D2 ag-1: D2 dopamine receptor (human) agonism; AID 485358; HEK293 T-REx D2 cells, calcium flux agonist mode; 340,000 compounds, 0.53% hits; P14416; activation, % at 2 µM;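 active = activation over 3 SD above normal in the single-dose calcium agonist read, cut at about 30% in these data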; note: 0% is about no effect
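HEK293 Trex D2 cells, tetracycline-induced, o/n 30 C 5% CO2; no-wash Ca dye, RT 30–90 min; 10-cycle baseline, 23 nl cpd added, kinetic Ca read 180 s; agonist hits = positive Ca response.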
D2 antagonist: antagonists of human D2 dopamine receptor | P14416 | HEK293 TREx D2 cells, calcium flux, dopamine EC80 | inhibition, % at 10 µM | 340,000 compounds, 2% hits | AID 485344; in the data active = inhibition above about 30%; inactive = below that, where a call was filed; note: 0% is about no effect
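In this primary screen, negative modulation is detected by tracking calcium flux after an EC80 dopamine challenge in inducible HEK293 T-REx D2 cells preexposed to test compound for 180 s.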
D2 ag-2: activates the human D2 dopamine receptor | DiscoveRx PathHunter D2 beta-arrestin, luminescence, 90 min; 100% = 57 uM dopamine signal | activation, % (concentration not given with the values) | 360,000 compounds, 0.084% hits; in the data active = activation above about 40%; inconclusive = between about 15% and that limit
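DiscoveRx PathHunter D2 beta-arrestin cells (2,100/well) attached overnight, then compound-stimulated 90 min at 37 C in HBSS/10 mM HEPES/0.1% Tween-20 buffer; beta-galactosidase complementation read by luminescence after 1 h at ambient temperature. Dopamine 57 uM final (EC100) as control.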
D2 PAM-2: D2 dopamine receptor (human) potentiation | P14416 | HEK293 T-REx D2, calcium flux, EC20 dopamine potentiation | potentiation, % at 10 µM | 340,000 compounds, 0.34% hits;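 active = potentiation over 3 SD above the plate norm, cut at about 30% in these data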; note: 0% is about no effect
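Potentiation of an EC20 dopamine calcium response measured kinetically over 180 s, after a preceding 180 s compound-only read flagging agonists. Cells: inducible Hek293 Trex D2 line, 4000/well, cultured overnight at 30 C before dye loading.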
D3 arrestin ag: activates human D3 dopamine receptor beta-arrestin recruitment; shares compounds with D2 ag-1; DiscoveRx D3 beta-arrestin cells, luminescence, 90 min; Potency, µM (titrated, usually from 76.9 µM), for inactives: top-dose activation, actives largely listed as activators; 2,300 compounds, 4% hits;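 note: potency is the fitted concentration of half-maximal effect; 100% = dopamine control response; nearly all actives have a fitted effect of over 70% in size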
D2 ag-3: counter-screen for D3 agonists: human D2 dopamine receptor agonism; shares compounds with D2 ag-1; DiscoveRx PathHunter D2 beta-arrestin, luminescence, 90 min; response scale: percent relative to full dopamine signal; Potency, µM (series often up to 76.9 µM), for the others: top-dose activation, most hits filed as activators; 2,300 compounds, 5.9% hits; AID 720507; note: potency is the fitted concentration of half-maximal effect; % of control where 0% means no effect; nearly all actives have a fitted effect of over 70% in size
The depositor's hits bear a star. A selection: hits, their analogues and other compounds. The true share with any hit is near 2.4%. Unless noted, calls come from the whole dose curve; as a rule, active = well fitted activation curve with a large enough effect; inconclusive = small, poorly fitted or top-dose-only effect; inactive = flat fitted curve, though single readings scatter.

Results for CCCCNC(=O)Cn1nc(N2CCN(c3ccccc3OC)CC2)ccc1=O ?
D2 ag-1: 0; D2 PAM-2: -1

How did CCOC(=O)N1CCc2[nH]c3ccc(C)cc3c2C1 do in these assays?
D2 PAM-1: -13; D2 ag-1: 29; D2 antagonist: -16; D2 ag-2: 3; D2 PAM-2: 21; D3 arrestin ag: -8%; D2 ag-3: 0%

How did COc1cccc2c1cc1c(=O)n(CC(=O)N3CCCCCC3)nc(C)n12 do in these assays?
D2 PAM-1: 8; D2 ag-1: 43*; D2 antagonist: 11; D2 ag-2: 14; D2 PAM-2: -12; D3 arrestin ag: inconclusive; D2 ag-3: inconclusive

How did CCOC(=O)C1CCN(Cc2cccc(OC)c2)CC1 do in these assays?
D2 PAM-1: -3; D2 ag-1: 76*; D2 antagonist: 44*; D2 ag-2: inconclusive; D2 PAM-2: -27; D3 arrestin ag: -16%; D2 ag-3: 24%

Results for Cc1ccc(C(CC(=O)NCC2(c3ccccc3)CCCC2)c2ccccc2)c(O)c1 (stereo not given) ?
D2 ag-1: -1; D2 PAM-2: -1

What do the screens show for `N#C/C(=C\c1ccccc1C(F)(F)F)C(=O)Nc1ccccc1`?
D2 PAM-1: 7; D2 ag-1: 0; D2 antagonist: -4; D2 ag-2: 1; D2 PAM-2: 6

Results for COc1ccc(C(=O)c2ccc(OC)c(OC)c2)cc1OC ?
D2 PAM-1: -2; D2 ag-1: 0; D2 antagonist: -7; D2 ag-2: -2; D2 PAM-2: -8

How did CCOC(=O)C1CCN(Cc2ccc(N(C)C)cc2)CC1 do in these assays?
D2 PAM-1: -7; D2 ag-1: 42*; D2 antagonist: 28; D2 ag-2: 2; D2 PAM-2: -19; D3 arrestin ag: -27%; D2 ag-3: 12%

What do the screens show for `Cc1ccc2nc(SCC(=O)N3CCCCCC3)nc(=O)n2c1`?
D2 PAM-1: -4; D2 ag-1: 1; D2 antagonist: 1; D2 ag-2: 0; D2 PAM-2: -9

How did O=S(=O)(c1ccc(Br)cc1)N1CCCN(Cc2ccccc2F)CC1 do in these assays?
D2 PAM-1: -7; D2 ag-1: 41*; D2 antagonist: -20; D2 ag-2: -1; D2 PAM-2: -22; D3 arrestin ag: -8%; D2 ag-3: -2%

What do the screens show for `COc1ccc(NC(=O)N2CCN(C(=O)Nc3ccc(OC)cc3)CC2)cc1`?
D2 PAM-1: -3; D2 ag-1: 0; D2 antagonist: 10; D2 ag-2: -4; D2 PAM-2: -3

Results for CCCCN(C(=O)c1ccc(N2C(=O)c3ccccc3C2=O)cc1)c1c(N)n(CC(C)C)c(=O)[nH]c1=O ?
D2 PAM-1: 19; D2 ag-1: 0; D2 antagonist: -13; D2 ag-2: -2; D2 PAM-2: 4; D3 arrestin ag: 0%; D2 ag-3: 27%

Results for CCn1c(N2CCN(S(=O)(=O)c3ccccc3C(F)(F)F)CC2)nc2ccccc21 ?
D2 PAM-1: 2; D2 ag-1: 3; D2 antagonist: 15; D2 ag-2: inconclusive; D2 PAM-2: -3; D3 arrestin ag: 13µM*; D2 ag-3: inconclusive

Results for COc1ccc2c(c1)c1c(c(=O)n(CCc3ccccc3)c(=O)n1Cc1cccc(Cl)c1)n2C ?
D2 ag-1: 0; D2 PAM-2: -7

What do the screens show for `CCOC(=O)c1cccc(NC(=O)CCc2c(C)nn(-c3ccc(N4CCCC4)nn3)c2C)c1`?
D2 ag-1: 0; D2 PAM-2: -8

Results for O=C(c1cccs1)N1CCN(C/C=C/c2ccccc2)CC1 ?
D2 PAM-1: -22; D2 ag-1: 53*; D2 antagonist: 69*; D2 ag-2: 5; D2 PAM-2: -24; D3 arrestin ag: inconclusive; D2 ag-3: inconclusive

Results for COc1ccc(/C=N/NC(=O)c2nnn(-c3nonc3N)c2-c2cccc(OC)c2)cc1 ?
D2 PAM-1: 2; D2 ag-1: 5; D2 antagonist: 34*; D2 ag-2: 2; D2 PAM-2: 22; D3 arrestin ag: 8%; D2 ag-3: -1%

What do the screens show for `C[C@@H]1O[C@@H](O[C@H]2[C@H](O)[C@@H](O)[C@H](Oc3c(-c4ccc(O)c(O)c4)oc4cc(O)cc(O)c4c3=O)O[C@@H]2CO)[C@H](O)[C@H](O)[C@H]1O`?
D2 PAM-1: -1; D2 ag-1: -1; D2 antagonist: -17; D2 ag-2: -1; D2 PAM-2: 10; D3 arrestin ag: 0%; D2 ag-3: 4%

Results for O=C(NCCCN1CCCC1=O)c1ccc(NS(=O)(=O)c2ccc(F)cc2)cc1 ?
D2 PAM-1: -4; D2 ag-1: 2; D2 antagonist: -4; D2 ag-2: 4; D2 PAM-2: 4; D3 arrestin ag: -9%; D2 ag-3: -2%

What do the screens show for `O=c1c2cccnc2[nH]c(=S)n1CCCN1CCN(c2ccccc2F)CC1`?
D2 PAM-1: -5; D2 ag-1: 82*; D2 antagonist: 116*; D2 ag-2: inconclusive; D2 PAM-2: -23; D3 arrestin ag: 8%; D2 ag-3: inconclusive

How did Cc1ccc(S(=O)(=O)Nc2ccc3c(c2)nc(CCN2CCCCC2)n3C)cc1 do in these assays?
D2 PAM-1: -9; D2 ag-1: 0; D2 antagonist: 20; D2 ag-2: -4; D2 PAM-2: -27

How did CC1(C)O[C@@H]2[C@H](O1)[C@@H](CO)O[C@H]2n1cnc2c(=O)[nH]cnc21 do in these assays?
D2 PAM-1: 0; D2 ag-1: -1; D2 antagonist: -9; D2 ag-2: -2; D2 PAM-2: -2; D3 arrestin ag: -3%; D2 ag-3: -2%

What do the screens show for `O=C(O)/C(=C\c1cccc(O)c1)c1ccc(S(=O)(=O)N2CCCC2)s1`?
D2 PAM-1: 6; D2 ag-1: 25; D2 antagonist: 42*; D2 ag-2: 0; D2 PAM-2: -5; D3 arrestin ag: -5%; D2 ag-3: 8%

How did Cc1ccc2c(=O)cc(C(=O)Nc3cccc(Cl)c3C)oc2c1C do in these assays?
D2 ag-1: -1; D2 PAM-2: -19

Results for Cc1ccc(-c2c(C(=O)N/N=C/c3ccoc3)nnn2-c2nonc2N)cc1 ?
D2 PAM-1: -2; D2 ag-1: 1; D2 antagonist: 10; D2 ag-2: -2; D2 PAM-2: 11; D3 arrestin ag: -9%; D2 ag-3: -4%

Results for CCOC(=O)NC(=O)CSc1nc(-c2ccc(C)c(C)c2)cn1-c1ccccc1 ?
D2 PAM-1: 15; D2 ag-1: -1; D2 antagonist: 8; D2 ag-2: -1; D2 PAM-2: 9; D3 arrestin ag: 8%; D2 ag-3: 6%
